Measured values taken from the supplement of paper PMC3334620.
Whole data set: some 33,000 sequences, median “E-score (-0.5 to 0.5)” near -0.0014, cut for the highest 2% near 0.25. This is one part of a sample in which the highest values are shown more often than they occur.

The sequences below were run against T1, Cad1 (UniProt P24813) (assay: PBM E-score (8-mer binding enrichment) (E-score (-0.5 to 0.5)); higher = stronger / more preferred TF binding). Details: protein concentration: 100 nM; construct: GST-full length.
T1 sequence: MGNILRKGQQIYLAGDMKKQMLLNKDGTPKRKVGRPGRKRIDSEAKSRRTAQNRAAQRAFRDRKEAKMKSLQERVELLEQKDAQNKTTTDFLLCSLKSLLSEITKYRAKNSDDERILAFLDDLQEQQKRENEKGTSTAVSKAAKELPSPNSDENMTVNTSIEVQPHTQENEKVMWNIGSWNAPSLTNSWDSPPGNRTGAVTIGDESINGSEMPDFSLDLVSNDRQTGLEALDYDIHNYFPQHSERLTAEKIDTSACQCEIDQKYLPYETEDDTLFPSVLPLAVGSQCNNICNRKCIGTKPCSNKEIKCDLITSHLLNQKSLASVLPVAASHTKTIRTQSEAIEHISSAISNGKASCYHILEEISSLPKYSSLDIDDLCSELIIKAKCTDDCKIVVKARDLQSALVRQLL
Description: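 Universal 'all 10-mer' protein binding microarrays (Agilent AMADID 015681) probed with GST-tagged S. cerevisiae TFs (full-length or DBD) made by in vitro transcription/translation (PURExpress), about 100-200 nM. Bound TF was detected with fluorescent anti-GST. Each ungapped 8-mer (which stands for itself and its reverse complement) is scored by the PBM enrichment score (E-score), a modified Wilcoxon-Mann-Whitney statistic from -0.5 to +0.5, computed with the Universal PBM Analysis Suite. Scale: above 0.35 generally sequence-specific binding.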

Sequence	PBM E-score
GACAAAGC	0.06
ATTACAAG	0.0206
GATTAAAA	0.214
CTACCTAA	0.0375
ACGTAATA	0.311
ATACTTGC	0.0566
TATCGCAA	0.22
CTTTATAA	0.101
TACATATA	0.252
CATTGAGA	-0.109
CTTATAAG	-0.047
CTAACGAA	0.153
CATTCAGG	-0.0709
GAACTATA	0.09
CTTTGTAC	0.0743
GACATGTA	0.0721
CAATATAA	0.283
GAAAGTAC	-0.0278
CAGCGGGC	0.00044
ATCCTTCA	-0.174
TTATTCAA	0.252
GGCTAGCA	-0.135
AGAGAGAA	-0.0532
ACACAGAT	0.0606
AACAAATA	0.186

Sequence	PBM E-score
ATTATAAC	0.0512
ATGTTTTC	0.268
AATTTTGT	0.143
CCGCATTA	0.172
ATGTCGAC	0.276
ATGTCAGA	-0.0566
CTGACCAA	0.276
ATTTCCGA	0.0803
CTTCCATA	-0.244
ATTAAAAA	0.221
CAACTGTC	0.0813
CTCAATTC	0.066
ACTTACAA	0.278
AATCACGT	0.184
TTAACAAA	0.0927
CAGCGCTG	0.263
AACCTTGG	-0.168
AGCTTGAG	-0.123
AACGCACC	-0.0282
CGACCATA	-0.0443
CCGGACTC	0.281
ATCAAGCC	-0.0325
GTTTATAA	0.264
ACTGATTC	-0.0134
GTTGGAGA	-0.0985

Sequence	PBM E-score
GTATTAGA	0.26
AACATAAG	0.261
CATGCCAG	-0.0523
TAATAATA	0.29
GAGTCCGC	-0.377
GCTATTAC	0.098
CAAACACG	0.126
CCCTAAAA	-0.228
CACAGGAG	0.0278
CCCCTATA	-0.144
CTTATCAA	0.256
CATAATAA	-0.0382
TACATTAA	0.26
ATATATAA	0.32
GATAGACA	-0.0074
CCCGCGCA	0.106
CCCACGGA	-0.117
GGCGCTGA	-0.0921
AATAAGCA	0.343
CAGAGACG	0.0945
ACTACCGG	-0.231
ACAGCTGT	0.261
TGTATTAA	-0.00939
ACGAAAGT	0.0253
CAAATATA	-0.0118

Sequence	PBM E-score
ACTTAATA	0.186
CAACTGTG	-0.031
AAAATTAA	0.209
GCCTTCAA	0.0307
AGGTACAT	-0.172
CCGCGCGA	0.295
TTAGATAA	0.105
CATATTAA	0.272
ACAGAAAG	-0.0964
CATAGCGC	0.26
GGACGTCA	-0.159
ACACCAAG	-0.0199
AACGCGAG	0.115
GTATAAGA	-0.0708
CGAAAATC	0.259
CGGCTTTA	-0.151
ATGTAACC	-0.0284
AGAATTCG	0.051
AATCCGCG	0.13
ACCAAAAA	0.278
AAAGTCGC	0.124
GGAAGCGA	-0.0787
ATGTAATG	0.281
AACGATAT	0.271
GTTATAAA	0.184

Sequence	PBM E-score
AGCCGCAT	-0.0263
ACCTCTTA	0.153
GAAATCGA	0.0829
TCGCGAAA	0.168
AAAGAACC	0.0643
TCGCGCGA	0.308
TGCGCGCA	0.301
AAAGATAC	-0.051
ACCACACC	-0.169
CCTGGTAG	-0.209
CGGAACAC	0.235
CTTGGTAA	0.0981
CACGAACA	0.249
ACACCAAC	-0.0461
GTATTGCA	-0.0639
ATTTTTAC	0.0299
TACTTATA	0.0796
GATATTCA	0.0631
GTTATTCA	0.251
TGGAGAAA	-0.151
GGATCGAA	0.045
AGGCAAAC	-0.106
GCTACATA	-0.00397
CTGACAAA	0.444
AACGCGAA	0.298

Sequence	PBM E-score
ATTATTAC	0.0832
AGTAATTG	0.0751
CTATATAA	0.0617
GTTCATGA	0.262
ACTTATAC	0.154
CCGCTTAC	0.184
CCTAGTCA	-0.0765
ATACTTAC	0.0308
CCTGCTAA	-0.128
ACAGACAG	0.0659
CCTAGATA	-0.0467
CACCCGCC	0.0605
ATGTAACA	0.168
CTGCATTA	0.014
AATGTAAA	0.193
GAATAATA	0.221
AATTAGTA	0.316
CAGCAACA	0.186
AGCCGTCG	0.219
CTTCGTAA	0.0607
AACGGATT	0.317
AAGGTTGC	-0.00934
AAAAAAAC	0.121
CCTTGTAA	0.049
TATATACA	0.209

Sequence	PBM E-score
ACTTTCTA	-0.028
CTCACCGA	-0.12
CAAGAACA	0.0216
AGTAATAG	0.16
CTAAGATA	-0.0701
GACATATA	0.0919
CCCAAGAA	0.0477
CAACCGCC	-0.23
GCATTTAA	0.0157
CGATTGCC	0.0433
CAAGTGGA	-0.0832
GTTAATTA	0.23
ACTAACTA	0.00503
CGCTGTAG	-0.0927
CCTCAACA	0.0958
CGTGATCA	0.123
TAAGCTTA	0.378
GAACTTCA	0.066
AAACAATT	0.114
CGTTAGTC	0.042
AGGGCACA	-0.116
ATTATATA	0.306
ATTATCAC	0.151
TGTTGCAA	0.228
ATTCAATC	0.263

Sequence	PBM E-score
GATTAGTA	0.31
CATACACC	0.00325
AGCCGGCG	0.0742
AATCCCAG	0.0625
AAAAAATA	0.0934
CTTTAATC	-0.00133
ATTAGAGC	0.041
ATTAGTGA	0.14
AGAGAGGC	-0.297
AACCCCTC	-0.319
GGTCGACC	0.263
TGAAAGAA	0.253
GAACCGAC	0.105
AGCTGCGC	0.0681
AGTCGACC	0.107
ATCGATTA	0.275
ATAAGTTC	0.197
CTGGAGGA	-0.121
AGCTTACA	0.351
ACGGAGAC	0.128
ATTGGTAA	0.257
GCCTGAGA	-0.169
CCAATCGC	0.0869
AAAGTCGA	-0.0137
ATTTTCCG	0.304

Sequence	PBM E-score
AATGCGCG	0.305
ACAAATGT	0.0516
CGTAGATA	0.113
TCCGGGCA	0.00134
GCACGTGC	0.32
CTTTCAGA	0.0705
ATAAATAG	0.121
CTAACGGA	0.294
CAACAACA	0.269
AATTAGTC	0.346
GCCAGGGA	-0.103
CGGGTTTA	-0.0209
AGTATACA	0.207
AACACCAG	-0.0336
ATTATCAA	0.297
AGAGCCCT	-0.122
ATTATATG	0.211
AGGATAGA	-0.0415
GATCAAAA	0.144
AACGATAC	0.0534
AATTTTAT	0.295
AAGCCGGT	-0.024
AATGTAAG	0.264
CTGACAAC	0.0707
ACTTACGG	0.0069

Sequence	PBM E-score
CAACATGA	0.144
CGTTGGTA	0.141
TATTGCAA	0.19
GTCTAAGA	0.151
CATCGCGA	0.25
TGATTACA	0.275
CAAGATTG	-0.0156
CGGACACA	0.00739
GAAATTAA	0.295
ATAAGCGA	0.287
TACTTGAA	0.0482
GCATATGA	0.118
CTAATCAC	0.326
GATTAGAA	0.0793
ATCCGCCA	0.0883
CTTGGCTC	-0.149
ATCATAGA	0.146
CATATTAG	0.179
AAGTCTAG	-0.155
ATTCGTTA	0.158
AATTACAC	0.148
AAATTAAC	0.0173
CAGTTGGG	-0.0373
AGCCATAT	-0.0728
AGGGTTGA	-0.0586

Sequence	PBM E-score
GTTATATA	0.232
ACACAATC	0.0563
AACAGGGC	0.0552
ATTATTCA	0.26
CGCACACC	0.0191
CCGATTGC	0.25
AATATATA	0.244
GACTGATC	-0.075
CAGTTACA	-0.00475
ACTAATAA	0.226
CGGGTTTC	0.179
GTTACCAA	0.0957
CTAAAATA	0.0866
CCCGGGTC	-0.242
CCGAGTGC	0.089
CATAGCAC	-0.0299
AAACCGCA	-0.213
AGCGCCAA	-0.0679
GGGCCTTA	-0.0621
GGTATCCA	0.135
ATCGCATA	0.0254
TCCGCTCA	-0.195
ACATAATC	0.309
GGCACACC	-0.298
TAATAAAA	0.226

Sequence	PBM E-score
CGGTTGGC	0.0738
AATCATGA	0.317
ACATATTA	0.317
CGGAGGTA	-0.0635
ATTCCCGA	-0.241
ATGCCTTA	-0.158
AATCTCCC	-0.277
GTCAGACA	0.116
CAGTGGAA	-0.0557
ACTCGTAA	0.292
AATGGACT	0.0697
AAATGATC	-0.133
AAATATGA	0.234
AGGGTTAG	-0.153
GTACTAAA	0.054
AAGAATTC	0.0649
ACTTATTA	0.192
CAGGTTCA	-0.134
CCCGCTCC	-0.37
AATACACC	0.255
AAGCGCTG	0.212
ATATTCAA	0.144
CTCCTACC	-0.236
ATAAGATC	0.0938
TCGTTAGA	0.0445

Sequence	PBM E-score
CCGCGCTA	0.263
ATACATAC	-0.195
ATTGCTAA	0.256
GCTAGTCA	-0.0828
GTTTGTAA	0.137
GCTAAGCC	-0.109
ATGTCACA	0.306
AGAACAAA	0.247
CTTCGTTA	-0.0282
GGAAAAGA	-0.191
AAACGTAC	0.0592
CGCGCAAC	0.2
GATTTTTA	-0.0272
ACTAATTA	0.377
TCACGTGA	0.125
ATGGCCTG	0.0685
ACTAAAAC	0.116
CACGGAAG	-0.00842
GTCGCGAA	0.0594
CTCAATGC	-0.134
CCCTGAAC	0.229
AATTTCTG	0.0718
ACCAATAT	0.306
AGTAAACA	0.182
AGCGAAAA	-0.0296

Sequence	PBM E-score
AATTAGGA	0.0377
ATGACAAG	0.127
TGTACACA	0.256
CAATTTTA	0.27
CGCTACTA	0.276
ATGCCAAT	-0.0122
AATGCATG	0.254
AATAATAA	0.305
ATTGTACA	0.106
TATACTAA	0.107
GGGCCTCA	-0.0631
AATCATGG	0.048
CTATCATA	0.148
CAGCGCGG	0.112
AATATTAC	0.347
GTTACTAA	0.374
AGTAATTC	0.23
CGCACTAC	0.0013
AAGATCCA	-0.089
